# An excerpt weighted towards active compounds, which were near 12% of everything screened.
# PI5P4Ka inh = qHTS for Inhibitors of phosphatidylinositol 5-phosphate 4-kinase (PI5P4K); max response, %; Phosphatidylinositol 5-phosphate 4-kinase type-2 alpha (Homo sapiens), P48426; actives 1.2% (n = 330,000); AID 652105, 2013; PI5P4Kalpha enzyme, ADP-Glo luminescence, 60 min; active compounds read low; active means max response of -50% or lower; inconclusive means between -30% and -50%; inactive means -30% or higher; further: value at the top dose of about 77 µM
#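 Single end-point luminescence (ADP-Glo) quantified ADP from PI5P4Kalpha turnover; ATP 5 microM final, 1 h at RT, 0.1% CHAPS and 0.28 mM EGTA in HEPES pH 7.4.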
# BAZ2B block = qHTS Assay for Inhibitors of BAZ2B. actives 4.4% (n = 360,000). Potency, µM (top dose mostly 114 µM), actives largely listed as inhibitors. AlphaScreen BAZ2B-H3K14Ac peptide displacement. Bromodomain adjacent to zinc finger domain protein 2B (Homo sapiens), Q9UIF8; further: nearly all actives have a fitted effect of over 60% in size
#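 Inhibition is scored as reduced AlphaScreen emission. The BAZ2B/b-H3(5-23)K14Ac complex (50 nM each) in PBS pH 7.4, 0.01% Tween-20 meets compound (up to 110 uM) for 30 min at RT before bead addition.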
# HP1b chromo inh = HTS for Inhibitors of HP1-beta Chromodomain Interactions with Methylated Histone Tails; AlphaScreen HP1-beta / biotin-H3K9me3 peptide binding; actives 0.56% (n = 390,000); Chromobox protein homolog 1 (Homo sapiens), P83916; Potency, µM (titrated, usually from 114 µM), hits mostly inhibitors; AID 540317, 2011; further: nearly all actives have a fitted effect of over 70% in size
#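 AlphaScreen: HP1-beta (50 nM) preformed 30 min with biotin-H3(1-18)K9me3 peptide (50 nM) in PBS pH 7.4, 0.01% Tween-20. Compound added for 30 min at RT, then streptavidin donor/nickel chelate acceptor beads (10 ug/mL) for 30 min.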
# PLK1 PBD block = qHTS for Inhibitors of PLK1-PDB (polo-like kinase 1 - polo-box domain): Primary Screen; Potency, µM, most hits filed as inhibitors; Plk1 PBD binding of FITC phosphopeptide, fluorescence polarization; actives 2.8% (n = 360,000); AID 720504, 2013; Serine/threonine-protein kinase PLK1 (Homo sapiens), P53350; further: series mostly up to about 57 µM; nearly all actives have a fitted effect of over 65% in size
# G9a inh = qHTS Assay for Inhibitors of Histone Lysine Methyltransferase G9a. AID 504332, 2011. Histone-lysine N-methyltransferase EHMT2 (Homo sapiens), Q96KQ7. actives 8.8% (n = 350,000). G9a H3K9 monomethylation, AlphaScreen, 2 h. Potency, µM (titrated, usually from 102 µM), actives largely listed as inhibitors; further: nearly all actives have a fitted effect of over 75% in size
#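 Using a bead-based AlphaScreen, monomethylated H3K9 product from 2 h room-temperature reactions (G9a 20 nM, peptide 500 nM, SAM 20 uM) was detected with 0.5 ug/mL rabbit anti-H3K9me1 antibody.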
# JMJD2A Tudor inh = qHTS Assay for Inhibitors of JMJD2A-Tudor Domain; AlphaScreen JMJD2A-Tudor / H3K4me3 peptide binding; Potency, µM (doses to about 114 µM), actives largely listed as inhibitors; actives 4.4% (n = 390,000); AID 504339, 2011; further: nearly all actives have a fitted effect of over 50% in size
# TbPYK inh = qHTS of Trypanosoma Brucei Inhibitors: Confirmatory Assay for Cherry-picked Compounds; AID 720569, 2013; shares compounds with PLK1 PBD block; actives 67% (n = 890); recombinant TbPYK, Kinase-Glo ATP luminescence; Potency, µM (series often up to 76.9 µM), actives largely listed as inhibitors; further: nearly all actives have a fitted effect of over 70% in size
# TbPYK orthogonal = qHTS of Trypanosoma Brucei Inhibitors: Orthogonal Assay for Cherry-picked Compounds; shares compounds with PLK1 PBD block; recombinant TbPYK, ADP-Glo luminescence, 60 min; Potency, µM (doses to about 76.9 µM), usual class: inhibitors; actives 62% (n = 890); further: nearly all actives have a fitted effect of over 75% in size
# Hits are given with their value; - = inactive; ? = inconclusive; . = not tested or not shown; [ ] = remark or other dose. Unless noted, the call rests on the fitted dose curve; in most records, active means well fitted curve in the direction sought with a large enough effect; inconclusive means small, poorly fitted or top-dose-only effect, or another doubt; inactive means no such curve, though single readings can be large; an effect the other way counts as inactive or inconclusive.
SMILES,PI5P4Ka inh,BAZ2B block,HP1b chromo inh,PLK1 PBD block,G9a inh,JMJD2A Tudor inh,TbPYK inh,TbPYK orthogonal
CC(=O)CC(c1ccc2c(c1)OCO2)c1c(O)c2ccccc2oc1=O (centres undefined),-,.,.,-,.,.,.,.
COc1ccc(N2C(=O)NC(=O)/C(=C/c3ccc([N+](=O)[O-])s3)C2=O)cc1,-77,40µM,?,3µM,8.9µM,56µM,6.3µM,13µM
COc1ccccc1N1C(=O)NC(=O)/C(=C/c2ccc([N+](=O)[O-])s2)C1=O,-63,35µM,?,3.4µM,8.9µM,56µM,?,?
COc1ccc(N2C(=O)/C(=C/c3ccc(N(C)C)o3)C(=O)NC2=S)cc1,-,?,-,-,45µM,-,?,?
COc1ccc(N2C(=O)/C(=C/C=C/c3ccccc3[N+](=O)[O-])C(=O)NC2=S)cc1,-91,50µM,25µM,1.3µM,6.3µM,13µM,11µM,25µM
N[C@H](CCCCCP(=O)(O)O)C(=O)O,.,.,.,.,-[12.7 µM],.,.,.
Cc1ccc(N2CCN(C(=O)c3cn(CC4CCCCC4)nn3)C(C)C2)cc1 (centres undefined),-,.,-,-,.,?,.,.
COc1ccc(N2C(=O)/C(=C/c3cccs3)C(=O)NC2=S)cc1,-96,-,-,2.1µM,7.1µM,35µM,16µM,25µM
C=CCN1C(=O)/C(=C/c2cccs2)C(=O)NC1=S,-86,?,-,5.3µM,8.9µM,79µM,22µM,35µM
Cn1c(=O)oc2cc(S(=O)(=O)N3CCc4ccccc43)ccc21,-,-,-,-,-,-[11.4 µM],.,.
Cc1ccc(N2C(=O)NC(=O)/C(=C\c3ccsc3)C2=O)cc1C,.,-,.,.,?,.,.,.
COc1cccc(CNCCc2ccccc2)c1OC,-,-,-,-,-,-,.,.
O=C(COc1ccccc1[N+](=O)[O-])N1CCN(CCc2ccccn2)CC1,.,-,-,.,-,-,.,.
Cc1ccc(S(=O)(=O)NN)c(C)c1N1CCCC1=O,-,-,-,?,.,-[11.4 µM],.,.
CCN(CC)C(=O)Oc1ccc2cc(Br)ccc2c1,-,-,-,-,-,-,.,.
CC1(C)CC(CCNCc2ccc3c(c2)OCO3)(Cc2ccccc2)CCO1 (centres undefined),-,-,-,-,-[12.7 µM],-,.,.
O=C1NC(=O)N(c2ccccc2)C(=O)/C1=C/c1ccoc1,?,?,-,5.3µM,40µM,-,?,-
N#CCCn1cc(C=C2C(=O)NC(=O)NC2=O)c(-c2ccccc2)n1,-,-,-,2.7µM,?,-,16µM,32µM
Cc1nn(Cc2ccccc2)c(C)c1C=C1C(=O)NC(=O)NC1=O,-,-,-,9.5µM,-,-,18µM,32µM
C=C[C@]12CN(C)[C@H]3C1[C@@]1(C(=O)Nc4ccccc41)[C@H]1C[C@H]2[C@H]3CO1,.,.,.,.,-[21.5 µM],.,.,.
O=C1NC(=O)N(c2ccc(F)cc2)C(=O)/C1=C/c1ccc(N2CCOCC2)cc1,-,-,-,12µM,40µM,-,?,?
CCC1CN2CCc3cc(OC)c(OC)cc3C2CC1CC1NCCc2cc(OC)c(OC)cc21 (centres undefined),.,.,.,.,-[2.33 µM],.,.,.
CNC(=O)Oc1ccccc1OC(C)C,-,.,-,-,.,-,.,.
CCN(CC)P(=O)(Nc1ccc([N+](=O)[O-])cc1)c1c(C)nn(CCC#N)c1NC(=O)c1ccc(Cl)cc1Cl (centres undefined),-,?,-,-,-,-,.,.
O=C(O)CCn1cc(C=C2C(=O)NC(=S)NC2=O)c(-c2ccccc2)n1,-91,79µM,-,2.7µM,.,13µM,1.6µM,4.5µM
SMILES,PI5P4Ka inh,BAZ2B block,HP1b chromo inh,PLK1 PBD block,G9a inh,JMJD2A Tudor inh,TbPYK inh,TbPYK orthogonal
COc1cccc(N2C(=O)NC(=O)/C(=C/c3ccc([N+](=O)[O-])s3)C2=O)c1,?,35µM,35µM,3µM,11µM,22µM,13µM,18µM
COc1ccc(N2C(=O)NC(=O)/C(=C\c3ccc([N+](=O)[O-])s3)C2=O)cc1,-63,32µM,22µM,2.7µM,7.9µM,22µM,7.9µM,16µM
CN1CCN(C(=S)c2ccc([N+](=O)[O-])cc2)CC1,-,-,?,5.3µM,10µM,?,5µM,13µM
COc1cc(CNc2ccc3[nH]c(=O)[nH]c3c2)ccc1OCc1ccccc1C,-,-,-,-,?,-,.,.
CN[C@@H](CC(C)C)C(=O)N[C@@H]1C(=O)N[C@H](CC(N)=O)C(=O)N[C@@H]2C(=O)N[C@H]3C(=O)N[C@H](C(=O)N[C@H](C(=O)O)c4cc(O)cc(O)c4-c4cc3ccc4O)[C@H](O)c3ccc(c(Cl)c3)Oc3cc2cc(c3O[C@H]2O[C@@H](CO)[C@@H](O)[C@@H](O)[C@@H]2O[C@@H]2C[C@](C)(N)[C@H](O)[C@H](C)O2)Oc2ccc(cc2Cl)[C@@H]1O,.,.,.,.,-[12.7 µM],.,.,.
COC(=O)C1=C(c2ccc(-c3ccccc3)c(F)c2)C[C@@H]2CC[C@H]1N2C(=O)NCCCOC(C)C,-,-,-,-,-[2.33 µM],-,.,.
O=C1NC(=S)N(c2ccccc2)C(=O)/C1=C/c1ccco1,-87,20µM,2.8µM,3µM,-[0.501 µM],3.2µM,11µM,16µM
CC(=O)O[C@H](CC(=O)O)C[N+](C)(C)C,-,-,-,-,-,-,.,.
O=C1NC(=O)C(=Cc2ccc(N3CCN(C(=O)c4ccccc4)CC3)c([N+](=O)[O-])c2)C(=O)N1,-62,?,?,6.7µM,11µM,40µM,32µM,35µM
COc1cccc(N2C(=O)/C(=C/c3ccc(C)o3)C(=O)NC2=S)c1,-59,50µM,?,2.7µM,4.5µM,22µM,16µM,28µM
O=C(O)CCn1cc(C=C2C(=O)NC(=S)NC2=O)c(-c2cc3ccccc3oc2=O)n1,-71,50µM,-,11µM,11µM,89µM,5.6µM,10µM
C=CCN1C(=O)NC(=O)/C(=C\c2ccc(-c3ccccc3[N+](=O)[O-])o2)C1=O,-53,79µM,-,1.5µM,22µM,?,10µM,25µM
